In PubChem BioAssay (NCI):
The panel holds about 83,000 compounds, 20% with a hit somewhere; the sample as a whole holds those more often.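 The endpoint reported here, percent growth, reads 100 for growth as untreated, 0 for no net growth and -100 for all cells dead.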 Active and inactive are the calls of the source. The calls were made as follows: active = growth percent below 10; inactive = the rest.

What follows are molecules tested on MDA-MB-468 breast (assay: NCI-60 one-dose screen, 48 h (100 = growth as untreated, 0 = no growth, -100 = all killed)). Conditions: 10 µM unless noted.

SMILES | growth
COC(=O)[C@@]12CC=C(C)[C@]3(C[C@H](c4ccoc4)OC3=O)[C@H]1C=C[C@@H](O)[C@@]2(O)C(=O)OC | 121% (inactive)
CC(=O)Nc1cccc(Nc2nc(N[C@H](C)c3ccccc3)c3ccccc3n2)c1 | 6.66% (active)
Nc1nnc(C(=O)c2cnc3n(c2=O)CCCCC3)s1 | 90.4% (inactive)
O=C1/C(=C\c2ccc(Br)cc2)CN(C(=O)c2ccccc2F)C/C1=C\c1ccc(Br)cc1 | -54.1% (active)
O=C1/C=C/[C@@H](O)[C@@H]2C[C@@H](O)C[C@H]2/C=C/CCC[C@H](CCc2ccc3ncccc3c2)O1 | -5.95% (active)
Cc1cc(N(CCCNc2ccnc3cc(Cl)ccc23)Cc2cccs2)nc(Cl)n1 | 1.63% (active)
O=C1c2ccccc2C(=O)c2c(O)c(Cl)cc(O)c21 | -15.7% (active)
COc1ccc2c(=O)cc(C(Cl)(Cl)Cl)oc2c1 | -81.2% (active)
O=C1NCC(Nc2ccc(Br)cc2Cl)C(=O)N1 (configuration not stated) | 124% (inactive)
CCOC(=O)c1cc(/C(=N\O)c2cc(OC)c(OC)c(OC)c2)n2cc(C)cc(C)c12 | 15.8% (inactive)
O=C1N/C(=N/N=C(c2ccccc2)c2ccccc2)S/C1=C\c1ccc(Br)cc1 | 103% (inactive)
COc1cccc(/C=C/C(=O)/C=C(/C=C/c2cccc(OC)c2OC)OB(F)F)c1OC | 52.7% (inactive)
COc1ccc(-c2ccc(-c3ccc(C(=N)N)c(F)c3)s2)cc1 | -78.7% (active)
CCOC(=O)C1C(=O)C=C(c2cc(OC)c(OC)c(OC)c2)CC1c1sc(N(C)Cc2ccccc2)nc1Cl (configuration not stated) | 71.2% (inactive)
O=C(Nc1ccccc1)C(CCCCN1C(=O)c2ccccc2C1=O)N1C(=O)c2ccccc2C1=O (configuration not stated) | 103% (inactive)
CCN(CC)c1ccc(NC2=C(Cl)C(=O)c3nc(C)ccc3C2=O)cc1 | -45% (active)
COc1ccc(NS(=O)(=O)c2ccc(-c3cnc(C4CC4)o3)cc2)cc1 | 12.5% (inactive)
N#Cc1c(-c2cccs2)cc(-c2cnccn2)nc1SCC(=O)NNC(=S)Nc1ccc(F)cc1 | 122% (inactive)
O=C(Nc1ccc(-n2cc(-c3ccncc3)c(-c3ccc(O)c(Cl)c3)n2)cc1)Nc1cccc(Cl)c1Cl | 43.5% (inactive)
Cc1cc(CSc2ccc(Cl)cc2)ccc1N | 102% (inactive)
CCCCOc1nc2ccc(C)cc2cc1/C=C/C(=O)/C=C(O)/C=C/c1cc2cc(C)ccc2nc1OCCCC | 104% (inactive)
COc1nccnn1 | 82.9% (inactive)
Cn1c([N+](=O)[O-])cnc1/C=C1\Oc2ccc(Cl)cc2C1=O | 7.19% (active)
COC(OC)C1(c2ccccc2)NC(=O)NC1=O (configuration not stated) | 113% (inactive)
CN(c1ccccc1)c1ccc2c(c1)OCCC21CC1Nc1cnccc1C(=O)O (configuration not stated) | 72.3% (inactive)
COCCn1cc(-c2csc(-c3c[nH]c4ccc(F)cc34)n2)c2cccnc21 | -6.83% (active)
O=C1CCCC1[n+]1ccccc1 (configuration not stated) | 120% (inactive)
